ATG4B inhibitor: blocks human ATG4B protease cleavage of LC3 substrate; Q9Y4P1; ATG4B cleavage of LC3-PLA2, NBD-HPC fluorescence, 1 h; inhibition, % at 8.33 µM; 340,000 tested, 0.51% active; AID 504462; in the data active = inhibition above about 40%
MPTP inh: blocks calcium-induced mitochondrial swelling; isolated mouse mitochondria, Ca2+ swelling absorbance, 30 min; inhibition, % at 10 µM; 360,000 tested, 1.4% active;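 active = inhibition of 50% or more, scaled per plate between neutral and stimulator controls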
CendR NRP1 mod: NRP-1/CendR interaction modulation; O14786; FAM-RPARPAR peptide binding to NRP-1, fluorescence polarization; inhibition, % at 25 µM; 360,000 tested, 0.85% active;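 active = inhibition or corrected inhibition above about 18%, plus a signal ratio from 0.5 to 1.5, limit read from the data, passing the limit was not always enough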
Target sequence (O14786 whole entry, looked up): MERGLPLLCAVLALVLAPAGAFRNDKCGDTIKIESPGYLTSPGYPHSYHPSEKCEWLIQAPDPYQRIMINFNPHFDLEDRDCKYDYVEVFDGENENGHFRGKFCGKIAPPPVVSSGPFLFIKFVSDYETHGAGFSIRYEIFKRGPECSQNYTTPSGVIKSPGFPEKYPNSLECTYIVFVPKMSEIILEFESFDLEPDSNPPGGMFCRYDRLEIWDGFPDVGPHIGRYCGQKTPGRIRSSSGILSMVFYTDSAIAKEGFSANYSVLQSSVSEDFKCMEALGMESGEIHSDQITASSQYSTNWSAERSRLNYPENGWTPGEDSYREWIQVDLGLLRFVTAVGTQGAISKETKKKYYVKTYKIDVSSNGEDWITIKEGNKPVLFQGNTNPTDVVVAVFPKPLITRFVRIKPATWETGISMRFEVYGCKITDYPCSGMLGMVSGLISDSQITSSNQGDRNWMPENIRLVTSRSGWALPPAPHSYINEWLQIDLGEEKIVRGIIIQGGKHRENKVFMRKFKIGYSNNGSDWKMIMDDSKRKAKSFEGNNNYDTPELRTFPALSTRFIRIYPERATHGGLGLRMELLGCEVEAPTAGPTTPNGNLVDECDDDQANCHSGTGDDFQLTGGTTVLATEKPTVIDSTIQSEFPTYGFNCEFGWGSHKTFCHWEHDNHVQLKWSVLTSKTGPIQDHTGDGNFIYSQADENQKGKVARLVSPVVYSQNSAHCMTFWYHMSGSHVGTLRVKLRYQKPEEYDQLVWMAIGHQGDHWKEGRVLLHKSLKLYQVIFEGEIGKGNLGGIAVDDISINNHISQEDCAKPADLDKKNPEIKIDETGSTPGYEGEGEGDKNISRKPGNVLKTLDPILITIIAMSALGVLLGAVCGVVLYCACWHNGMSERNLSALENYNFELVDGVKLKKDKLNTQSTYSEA
CFTR F508del cor: CFTR F508del correction in bronchial cells. CFBE cells, YFP halide quenching; stimulated with forskolin plus potentiator P3; % fluorescence drop versus neutral controls. activity (quench increase), % at 7.58 µM. 350,000 tested, 0.36% active. AID 720511;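 active = mean added fluorescence quench of at least 8% versus neutral control, with both replicates also reaching 8%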;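 note: cells transiently co-express mutant CFTR-F508del with the halide-sensitive YFP; corrector assay measuring rescue of mutant channel to the surface after 24 h compound exposure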
SKN-1 inh: inhibitors of C. elegans SKN-1 | 360,000 tested, 0.49% active | C. elegans VP596 Pgst-4::GFP/RFP ratio, acrylamide-induced, 24 h | inhibition, % at 21.8 µM;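 active = interference check ratio from 0.5 to 1.5 plus GFP to RFP signal ratio inhibition reaching or exceeding a fixed threshold, cut at about 30% in these data, passing the limit was not always enough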
ATG4B conf: ATG4B (human) inhibition, single-dose confirmed | shares compounds with ATG4B inhibitor | ATG4B protease fluorescent substrate cleavage assay | inhibition, % at 8.33 µM | 320 tested, 92% active | AID 504757; in the data active = inhibition above about 39%
PLA2 counter: inhibits human PLA2, flagging false ATG4B inhibitors; shares compounds with ATG4B inhibitor; purified PLA2, NBD-C6-HPC fluorescence, 45 min; inhibition, % at 8.33 µM; 1,600 tested, 66% active; in the data active = inhibition above about 50%
Large screens that a line does not name were inactive (follow-up assays come after a bar, where shown). The list is not random: actives were taken first. Their share in the collection is about 2.7%.

Cc1cc(C)n(-c2ccc(F)cc2)c(=O)c1C#N	none
O=C(CCc1cccc(Cl)c1)N1CCCC(Nc2ccccc2)C1 (stereo not given)	ATG4B inhibitor 48 | PLA2 counter inactive
COCC#Cc1cnc2c(c1)C(=O)N([C@@H](C)CO)C[C@@H](C)[C@H](CN(C)C(=O)C1CCCCC1)O2	none (no result: ATG4B inhibitor, MPTP inh, CendR NRP1 mod, SKN-1 inh)
CC(C)C(=O)Nc1ccc2c(c1)C(=O)N(C)[C@@H]1CC[C@@H](CC(=O)NCC3CC3)O[C@H]1CO2	none (no result: ATG4B inhibitor, MPTP inh, CendR NRP1 mod, SKN-1 inh)
CO[C@@H]1CN(C)C(=O)c2ccc(NC(=O)c3ccccc3)cc2OC[C@@H](C)NC[C@@H]1C	none (no result: ATG4B inhibitor, MPTP inh, CendR NRP1 mod, SKN-1 inh)
O=C(C1CCC1)N1C[C@@H]2[C@H](c3ccccc31)[C@@H](CO)N2C(=O)c1ccccc1F	none (no result: ATG4B inhibitor, MPTP inh, CendR NRP1 mod, SKN-1 inh)
CN(C)C(=O)C[C@H]1CC[C@H](NC(=O)C2CCOCC2)[C@H](CO)O1	none (no result: ATG4B inhibitor, MPTP inh, CendR NRP1 mod, SKN-1 inh)
O=C1C2C3C=CC(C3)C2C(=O)N1/N=C/c1cn(Cc2ccc(F)cc2)c2ccccc12 (stereo not given)	ATG4B inhibitor 48 (no result: CFTR F508del cor) | PLA2 counter 70
O=S(=O)(c1ccc(Br)s1)N1CCc2ccccc2C1	ATG4B inhibitor 57 | PLA2 counter inactive
COc1ccc(C(CNC(=O)c2oc3cc(Br)ccc3c2C)N2CCCCC2)cc1 (stereo not given)	none
O=S(=O)(c1ccccc1)N1CCN(c2cccc(Cl)c2)CC1	ATG4B inhibitor 51 | PLA2 counter 61
O=S(=O)(c1ccc(Cl)s1)N1CCc2ccccc2C1	none (no result: CFTR F508del cor)
CCOc1cc(C(N)=O)cc(Br)c1OCc1ccccc1	ATG4B inhibitor 46 | PLA2 counter 60
O=C(O)c1cc(-c2ccco2)nn1-c1ccc(Cl)cc1	ATG4B inhibitor 43 | PLA2 counter inactive
O=C(O)c1cc(O)c2c(c1)[C@@H]([C@H]1c3cc(C(=O)O)cc(O)c3C(=O)c3c(O[C@@H]4O[C@H](CO)[C@@H](O)[C@H](O)[C@H]4O)cccc31)c1cccc(O[C@@H]3O[C@H](CO)[C@@H](O)[C@H](O)[C@H]3O)c1C2=O	ATG4B inhibitor 47 (no result: MPTP inh, CendR NRP1 mod, CFTR F508del cor, SKN-1 inh) | PLA2 counter inactive
CCC(C)N(C(=O)COc1ccc(Br)cc1C=O)C1CCS(=O)(=O)C1 (stereo not given)	ATG4B inhibitor 42 | ATG4B conf 57 | PLA2 counter inactive
Cc1ccc(-c2cc(=O)c3ccccc3[nH]2)cc1	none
COc1ccc(C(C)=O)cc1CSc1nc2ccccc2c(=O)n1-c1ccccc1C	ATG4B inhibitor 53 | PLA2 counter 81
O=C(C[C@@H]1CC[C@@H](NC(=O)CCN2CCCCC2)[C@@H](CO)O1)Nc1ccc(-c2ccccc2)cc1	none (no result: ATG4B inhibitor, MPTP inh, CendR NRP1 mod, SKN-1 inh)
CSc1nsc(SCC(=O)Nc2ccc3c(c2)OCCO3)n1	none (no result: CFTR F508del cor)
COc1ccccc1-c1cnc2c(c1)C(=O)N([C@H](C)CO)C[C@@H](C)[C@@H](CN(C)Cc1ccc(C(=O)O)cc1)O2	none (no result: ATG4B inhibitor, MPTP inh, CendR NRP1 mod, SKN-1 inh)
COc1ccc(N(CC(=O)Nc2ccccc2C(=O)O)S(=O)(=O)c2ccc(C)c([N+](=O)[O-])c2)cc1	ATG4B inhibitor 59 | PLA2 counter 62
CCOc1ccc(C2=CS/C(=C(\C#N)c3nnc4n3CCCCC4)N2CC)cc1	ATG4B inhibitor 48 (no result: CFTR F508del cor) | ATG4B conf 72 | PLA2 counter inactive
CCn1cc(C(=O)OCc2cccc(Br)c2)c(=O)c2ccc(C)nc21	ATG4B inhibitor 46 (no result: CFTR F508del cor) | PLA2 counter 53
Cc1ccc(N2C(=O)C3ON(c4ccccc4)C(c4ccncc4)C3C2=O)cc1 (stereo not given)	none (no result: CFTR F508del cor)
CC1CCCCC1NCC(=O)Nc1ccccc1-c1ccccc1 (stereo not given)	ATG4B inhibitor 48 (no result: CFTR F508del cor) | PLA2 counter 53
CCC1=Nc2cc(C(=O)N3CCCCC3)ccc2Sc2ccc(C)cc21	ATG4B inhibitor 52 | PLA2 counter 57
Cn1c(NCc2cc(Br)ccc2O)nc2ccccc21	none (no result: CFTR F508del cor)
COc1ccc(/C=C2/SC(=S)NC2=O)cc1OCc1ccccc1	none
O=C(Nc1nc2nc(-c3ccccc3)cc(-c3ccccc3)n2n1)c1ccco1	ATG4B inhibitor 42 (no result: CFTR F508del cor) | PLA2 counter 51
Cc1ccc(-n2c(O)c(C=Nc3ccccc3-c3n[nH]c(=S)[nH]c3=O)c3ccccc3c2=O)c(C)c1	ATG4B inhibitor 43 | ATG4B conf 65 | PLA2 counter inactive
CC1(C)Cc2c(cnn2-c2ccccc2)-c2c1c1ccccc1n2CC(O)CBr (stereo not given)	ATG4B inhibitor 48 (no result: CFTR F508del cor) | PLA2 counter 57
CCNc1ccc(C(=O)OCC(=O)N(Cc2ccccc2)C(C)(C)C)cc1[N+](=O)[O-]	ATG4B inhibitor 43 | PLA2 counter inactive
COC(=O)c1sc(N(C)C)c(C#N)c1-c1ccccc1	ATG4B inhibitor 44 | ATG4B conf 64 | PLA2 counter inactive
Cc1cccc(C(=O)c2cnc3ccccc3c2-c2ccccc2)c1	ATG4B inhibitor 57 (no result: CFTR F508del cor) | PLA2 counter 59
COc1ccc(OC)c2c1C(=O)c1ccccc1C2=O	none (no result: MPTP inh, CendR NRP1 mod, CFTR F508del cor, SKN-1 inh)
CNC[C@H]1OCCCC[C@H](C)Oc2ccc(NC(=O)Nc3ccc(F)cc3)cc2C(=O)N([C@@H](C)CO)C[C@@H]1C	none (no result: ATG4B inhibitor, MPTP inh, CendR NRP1 mod, SKN-1 inh)
Clc1ccccc1Nc1ncnc2c1nnn2Cc1ccccc1	ATG4B inhibitor 56 | PLA2 counter 58
O=C(NCCc1ccncc1)Nc1ccc(Cl)cc1	none (no result: CFTR F508del cor)
Cc1sc2nc(C3CC3)nc(SCC(=O)N3c4ccccc4CC3C)c2c1C (stereo not given)	ATG4B inhibitor 68 (no result: CFTR F508del cor) | PLA2 counter 85
CCOc1cc(C(N)=O)cc(OCC)c1OCC	none (no result: CFTR F508del cor)
CCC(CC)C1=NN2C(=N)/C(=C\c3cc(C)n(-c4cccc(C)c4)c3C)C(=O)N=C2S1	ATG4B inhibitor 59 (no result: CFTR F508del cor) | ATG4B conf 48 | PLA2 counter inactive
Cc1c(Cl)c(C(F)(F)F)nn1CC(=O)NN	none
C[C@@H]1CN([C@H](C)CO)C(=O)c2cccc(NC(=O)Nc3ccc4c(c3)OCO4)c2O[C@@H]1CN(C)S(=O)(=O)c1cn(C)cn1	none (no result: ATG4B inhibitor, MPTP inh, CendR NRP1 mod, SKN-1 inh)
CS(=O)(=O)c1ccc2nc(NC(=O)c3ccc(Cl)cc3)sc2c1	none
O=C(c1ccccc1)c1ccc(OCC(O)CNCc2ccc(Cl)cc2)cc1 (stereo not given)	none
CCCCCCNC(=O)CC(c1ccccc1)c1cc(Br)ccc1O (stereo not given)	ATG4B inhibitor 41 (no result: CFTR F508del cor) | PLA2 counter 56
COc1ccc(CNc2ccc(-c3ccccc3OC)nn2)cc1	ATG4B inhibitor 48 (no result: CFTR F508del cor) | PLA2 counter inactive
CC(C)c1ccc(NC2CCCN(C(=O)CCN3Cc4ccccc4C3=O)C2)cc1 (stereo not given)	ATG4B inhibitor 44 | ATG4B conf 73 | PLA2 counter inactive
COCCn1c(SCc2ccc(C(=O)OC)o2)nc2ccccc2c1=O	none (no result: CFTR F508del cor)
C[C@H]1CN([C@@H](C)CO)S(=O)(=O)c2ccc(C#CC3CCCC3)cc2O[C@@H]1CN(C)C(=O)Cc1ccncc1	none (no result: ATG4B inhibitor, MPTP inh, CendR NRP1 mod, SKN-1 inh)

From PubChem BioAssay
